Measurements from PubChem BioAssay (NCI).
This is part of a sample that, as a whole, favours compounds with a hit. Of some 79,000 tested, about 15% had one in any assay. Activity calls are given as the source filed them. Cut-off read from the data, not from the text of the source: active = growth inhibition above about 70%; inactive = the rest.

Key:
[1] = NCI Yeast Anticancer Drug Screen. Data for the rad50 strain (AID 155);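 note: 0% = growth of vehicle-only cultures of the same strain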; conditions: S. cerevisiae rad50 strain growth inhibition; at 50.0 µM; stronger effect = higher value
Outline: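 Compounds were tested on a yeast strain with an engineered DNA damage repair alteration; the reported value is growth inhibition normalised to vehicle treatment.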

[2] = NCI Yeast Anticancer Drug Screen. Data for the mec2-1 strain (AID 157); conditions: S. cerevisiae mec2-1 strain, at 50.0 µM, stronger effect = higher value
Outline: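 Growth inhibition is read against vehicle-treated controls after compound exposure of the mec2-1 yeast strain, which is defective in DNA damage repair or cell cycle control.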

[3] = NCI Yeast Anticancer Drug Screen. Data for the sgs1 mgt1 strain (AID 161);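 note: 0% = growth of cultures given vehicle only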; conditions: S. cerevisiae sgs1 mgt1 strain, at 50.0 µM, stronger effect = higher value
Outline: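 Compounds are added to genetically altered yeast, and growth is compared with cultures given vehicle alone to give percent inhibition.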

[4] = NCI Yeast Anticancer Drug Screen. Data for the cln2 rad14 strain (AID 165);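 note: 0% = growth equal to vehicle treated cultures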; conditions: S. cerevisiae cln2 rad14 strain, at 50.0 µM, stronger effect = higher value
Outline: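 Growth inhibition, relative to vehicle-treated controls, is the read-out. The test organism is a yeast strain with defined genetic alterations, cln2 rad14.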

[5] = NCI Yeast Anticancer Drug Screen. Data for the bub3 strain (AID 167); conditions: S. cerevisiae bub3 mutant strain, at 50.0 µM, stronger effect = higher value
Outline: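 Growth of a checkpoint-deficient yeast mutant is measured after compound exposure. Values represent inhibition relative to vehicle.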

[6] = NCI Yeast Anticancer Drug Screen. Data for the mlh1 rad18 strain (AID 175); conditions: S. cerevisiae mlh1 rad18 strain growth inhibition; at 50.0 µM; stronger effect = higher value
Outline: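 Cells of a genetically altered yeast strain, deficient in DNA damage repair, were treated with compound. Their growth was then compared with that of vehicle-treated cultures to give inhibition.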

Measured: growth inhibition

C=CCSc1nc2c(=O)n(C)c(=O)n(C)c2n1C
inactive: [1] -11.3% | [2] -3.55% | [3] -6.85% | [4] -27.3% | [5] -6.8% | [6] 7.15%

CCCCCCCCC(O)C(O)CCCCCCCC(=O)OC (configuration not stated)
inactive: [1] -15.3% | [2] 5% | [3] -4.55% | [4] -105% | [5] 30.5% | [6] -22.9%

O=C1NC(=O)c2ccccc2/C1=C/c1ccc2c(c1)OCO2
inactive: [1] -16.6% | [2] -8.25% | [3] -13.3% | [4] -32.5% | [5] -2.6% | [6] -26.6%

Cc1cnc(Br)c(Br)c1
inactive: [1] 2.85% | [2] 0.8% | [3] 3.45% | [4] 15.9% | [5] 5.1% | [6] 13.1%

O=C1OC(c2ccccc2)=N/C1=C\c1ccco1
inactive: [1] -2.95% | [2] -19.3% | [3] -24.4% | [4] 19.6% | [5] -22.2% | [6] 23.6%

NCCSS(=O)(=O)CCN
inactive: [1] -17.4% | [2] -4.6% | [3] 18.4% | [4] -18.4% | [5] 1.95% | [6] 3.4%

CC1ON2CCCC2[C@H]1C(=O)N1C2CC3CCC2(CS1(=O)=O)C3(C)C (some centres not stated)
inactive: [1] -4.35% | [2] 2.9% | [3] -28.6% | [4] -0.35% | [5] 19.4% | [6] -36.7%

CCN(CC)c1cccc(C(=O)OCCNCC(C)C)c1
inactive: [1] -9.7% | [2] 0.85% | [3] 5.05% | [4] -39.7% | [5] 49.1% | [6] 10.8%

Cc1cccc(CC(N)C(=O)O)c1 (configuration not stated)
inactive: [1] -5.15% | [2] 5.1% | [3] -6.95% | [4] -3.3% | [5] 4% | [6] -9.8%

O=[N+]([O-])c1ccccc1C(Nc1nncs1)Nc1nncs1
inactive: [1] 17.3% | [2] 22.5% | [3] 41.5% | [4] -6.05% | [5] -3.3% | [6] 2.3%

CC(=O)N(C)c1ccc(Nc2cc(S(=O)(=O)O)c(N)c3c2C(=O)c2ccccc2C3=O)cc1
inactive: [1] -20.2% | [2] -14.1% | [3] -27.4% | [4] -13.8% | [5] -37.3% | [6] -4.25%

Fc1ccc(-c2nnc(-c3ccccc3)o2)cc1
inactive: [1] 21.4% | [2] 19.1% | [3] 25.2% | [4] 7.2% | [5] 31.4% | [6] 8.15%

CC(=O)C(CCN(C)C)c1ccc2c(c1)CCc1ccccc1-2 (configuration not stated)
inactive: [1] 13.3% | [2] 5.65% | [3] 19.4% | [4] -8.45% | [5] 13.3% | [6] 27.6%

CCOc1ccccc1NC(=S)NC(=O)CCc1ccccc1
inactive: [1] -12.9% | [2] 14.2% | [3] 41.9% | [4] -35% | [5] 31.6% | [6] 21.8%

CCN/C(C)=C\C(=O)OCC
inactive: [1] -0.9% | [2] 8.95% | [3] -0.65% | [4] -17.2% | [5] -9.95% | [6] 1.25%

C=C(C)COc1ccc(-c2ccccc2)cc1
inactive: [1] 24.5% | [2] 7.35% | [3] 8% | [4] -4.95% | [5] -3.85% | [6] -3.2%

Cc1ccc2c(c1)CCC(=O)O2
inactive: [1] 11.4% | [2] 0% | [3] -1.75% | [4] -17.2% | [5] 10.4% | [6] 3.4%

O=C(NCc1ccc(Cl)c(Cl)c1)Nc1ccccc1F
inactive: [1] 11% | [2] 11.1% | [3] 6.1% | [4] 9.65% | [5] 20.4% | [6] 7.05%

Nc1nnnn1-c1cccc(Cl)c1
inactive: [1] 7.5% | [2] 0.35% | [3] 1.6% | [4] -18.8% | [5] -2.4% | [6] 10.6%

[O-]/[N+](=C\c1ccc(OCc2ccccc2)cc1)c1ccccc1
inactive: [1] 16.5% | [2] -18.4% | [3] -20.7% | [4] -2.65% | [5] -4.25% | [6] -13.5%

CCOC(=O)/C(=C/O)NC(=O)c1ccccc1
inactive: [1] -10.4% | [2] 18.8% | [3] -5.5% | [4] -18.9% | [5] -9.95% | [6] 19.4%

COC(=O)c1nc(N)nc(C(=O)OC)c1C(=O)c1ccc(Cl)cc1Cl
inactive: [1] 7.25% | [2] -0.6% | [3] -15.5% | [4] 3.6% | [5] -8.3% | [6] -3.25%

N#CCC(=O)NCCc1ccccn1
inactive: [1] -6.75% | [2] -3.7% | [3] -13.8% | [4] -44.6% | [5] 10.2% | [6] -9.05%

CCOC(=O)C(C)(OCC)OCC
inactive: [1] -13.4% | [2] -13.2% | [3] -17.2% | [4] -8.55% | [5] -0.3% | [6] 11.9%

CCc1c(C)[nH]c2c1C(=O)CCC2
inactive: [1] 15.6% | [2] -4.65% | [3] 38.1% | [4] 18.1% | [5] 24.9% | [6] 46.9%

Cn1c2ccccc2n2c(=O)c(-c3ccc(Cl)cc3)nnc12
inactive: [1] -4.95% | [2] 10.9% | [3] -5.15% | [4] -6.15% | [5] -11.2% | [6] -35.4%

CSc1cc2c(cc1NC(C)=O)Cc1ccccc1-2
inactive: [1] 13.4% | [2] -3.75% | [3] 0.6% | [4] 10.5% | [5] 9.15% | [6] -13.4%

Cc1cccc(CN)n1
inactive: [1] -2.55% | [2] -29.2% | [3] 17.4% | [4] 4.05% | [5] -5.85% | [6] 2.15%

CCOC(=O)c1oc2ccc([N+](=O)[O-])c3c2c1CCC3
inactive: [1] 1.8% | [2] -1.95% | [3] -7% | [4] -2.35% | [5] -64% | [6] -8.05%

COc1ccc(C(=O)C(c2ccc(OCc3ccccc3)cc2)c2ccc(OCc3ccccc3)cc2)cc1
inactive: [1] 5.4% | [2] -35.8% | [3] -6.35% | [4] 26.9% | [5] -25.7% | [6] -5.55%

CCOC(CCCl)c1ccc(C)cc1 (configuration not stated)
inactive: [1] -25.2% | [2] -42.2% | [3] -20.4% | [4] 20.1% | [5] -33.6% | [6] -20.5%

C[C@H](N)C(O)/C=C/c1ccccc1 (some centres not stated)
inactive: [1] 5.1% | [2] -9.05% | [3] -0.7% | [4] -2.55% | [5] -0.3% | [6] -7.05%

CC(C)N(C(C)C)C1C=CC(N(C(C)C)C(C)C)CC1 (configuration not stated)
inactive: [1] 5% | [2] -15.9% | [3] 2.3% | [4] -33.6% | [5] -7.3% | [6] -0.35%

COC(OC)c1cccc2c1C(=O)CCC1(CC2)OCCCCO1
inactive: [1] 0.3% | [2] -21.1% | [3] -22.8% | [4] 3.6% | [5] -39.9% | [6] -11.2%

COc1ccccc1NC(=O)CC(=O)n1nc(C)c(N=Nc2ccccc2F)c1C
inactive: [1] -41.6% | [2] 1.45% | [3] -28.2% | [4] 6.8% | [5] -31.9% | [6] -30.3%

C[Si](C)(C)O/C=C1\CCCCC1=O
inactive: [1] 5.65% | [2] 8.4% | [3] 2.5% | [4] 14.8% | [5] 2.8% | [6] -23.6%

COc1ccc(C2CC(c3ccccc3)=NN2c2ccccc2)cc1 (configuration not stated)
inactive: [1] 0.75% | [2] -14.4% | [3] 5.85% | [4] -7.55% | [5] 4.85% | [6] 7.95%

CC1(C)CCC[C@@]2(C)C1C[C@H](O)[C@@]1(C)O[C@@](C)([C@H](O)CO)CCC21 (some centres not stated)
active: [6] 70.9%
inactive: [1] 28.6% | [2] 33% | [3] 56% | [4] 69.1% | [5] 29.2%

COc1ccc(/C=N/n2cnc3c(sc(=S)n3-c3ccccc3)c2=O)cc1
inactive: [1] 23% | [2] 1.1% | [3] -8.45% | [4] -1.7% | [5] -23.7% | [6] 12.8%

COC(=O)c1cc2c(cc1CC(Cc1ccc3c(c1)CCCC3)C(=O)OC)CCCC2 (configuration not stated)
inactive: [1] -2.1% | [2] 1.35% | [3] -15.2% | [4] 2.35% | [5] -2.25% | [6] -5.15%

Nc1ccc(I)cn1
inactive: [1] -3.35% | [2] 5.7% | [3] -3.65% | [4] -11.7% | [5] 14.6% | [6] -3.95%

NSC(=S)NCc1ccco1
inactive: [1] 1% | [2] -2.95% | [3] 7.75% | [4] -52.1% | [5] 15.8% | [6] 13.7%
